NR2F2 inh = inhibitors of human COUP-TFII (NR2F2) | P24468 | 370,000 compounds, 0.7% hits | HEK293T NGFI-A luciferase reporter, luminescence | inhibition, % at 8.6 µM;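 active = inhibition above a per-plate cutoff, mean inhibition of test wells between control levels plus 3 SD, cut at about 38% in these data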;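 also: cells cotransfected with COUP-TFII expression vector driving the NGFI-A reporter; 0% = median of COUP-TF2 test wells and 100% = reporter-only cells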
Target sequence (P24468 whole entry, looked up): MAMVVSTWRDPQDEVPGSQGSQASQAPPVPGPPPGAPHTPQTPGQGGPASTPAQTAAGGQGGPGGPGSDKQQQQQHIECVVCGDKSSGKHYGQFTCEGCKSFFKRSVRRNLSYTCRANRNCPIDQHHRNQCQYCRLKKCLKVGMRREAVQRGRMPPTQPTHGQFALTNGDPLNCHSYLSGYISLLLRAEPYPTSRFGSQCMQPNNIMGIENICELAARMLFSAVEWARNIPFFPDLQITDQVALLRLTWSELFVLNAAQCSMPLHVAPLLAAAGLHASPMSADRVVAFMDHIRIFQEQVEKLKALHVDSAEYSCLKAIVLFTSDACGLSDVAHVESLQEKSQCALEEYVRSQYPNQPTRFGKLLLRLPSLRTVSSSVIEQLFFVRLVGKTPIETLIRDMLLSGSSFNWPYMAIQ
Gli-Sufu block = antagonists of Gli-Sufu signaling | 340,000 compounds, 0.74% hits | inhibition, % at 5 µM | AID 588413 | Sufu-KO-LIGHT fibroblasts, Gli luciferase reporter luminescence;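 active = inhibition above about 55%, limit read from the data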;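 also: 0% = DMSO-treated cells and 100% = wells with medium but no cells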
H9c2 protect = protects H9c2 cardiomyocytes from peroxide injury | H2O2 injury protection, ATPLite, 2 h | protection from H2O2 cell death, % at 20 µM | 360,000 compounds, 0.63% hits | AID 588492;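 active = compounds giving at least 50% protection of heart cells from peroxide-induced death in the single-dose screen, raw or plate-pattern-corrected value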;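 also: 0% = DMSO wells with peroxide and 100% = DMSO wells without peroxide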
TAG inh = triacylglycerol accumulation inhibition | H9c2 cells, Nile Red lipid (TAG) fluorescence; cells loaded with 200 µM oleic acid | inhibition, % at 12.5 µM | 230,000 compounds, 0.66% hits | AID 651582;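 active = pattern-corrected inhibition of lipid staining of at least 50% with the nuclear-stain viability signal not falling by more than 50%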;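 also: 0% = DMSO wells and 100% = triacsin C control wells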
Jurkat NFkB inh = inhibitors of the PMA/ionomycin-induced NF-kB reporter in Jurkat cells; PMA/ionomycin-induced NF-kB luciferase reporter, luminescence; inhibition, % at 4 µM; 330,000 compounds, 0.53% hits; in the data active = inhibition above about 50%
697 NFkB inh = inhibitors of the PMA/ionomycin-induced NF-kB reporter in 697 B cells | 330,000 compounds, 0.33% hits | 697 B-cell NF-kB luciferase reporter, 16 h | inhibition, % at 4 µM; in the data active = inhibition above about 35%
An asterisk follows results filed as active; x = no result given. A selection: hits, their analogues and other compounds. The true share with any hit is near 2.6%.

SMILES	NR2F2 inh	Gli-Sufu block	H9c2 protect	TAG inh	Jurkat NFkB inh	697 NFkB inh
Cc1ccc(N=Cc2cc(Br)cc(Cl)c2O)cc1	-14	2	76*	6	19	-4
COCC1CCCN(C(=O)c2cc(COc3cccc4cccnc34)on2)C1 (stereo not drawn)	3	-1	5	18	-3	1
O=CNc1cc(-c2ccc(C(=O)NC3CC3)cc2)cn2c(-c3ccc(F)c(Cl)c3)cnc12	-2	x	60*	23	x	x
CCN(CC)C(=O)CC[C@H]1CC[C@]2(CCCN(Cc3ccc(OC)cc3)C2)O1	-1	x	x	x	x	x
COc1ccc(N/C=C(\C#N)c2nc3ccccc3n2C)c(OC)c1	-22	2	50*	x	-22	19
O=C(Nc1ccc2[nH]c(=O)[nH]c2c1)c1ccc([N+](=O)[O-])o1	4	-4	45	53*	2	20
Cc1ccc2nc(-c3ccccc3)cc(C(=O)NNC(=O)c3csc(N4CCOCC4)n3)c2c1	24	0	58*	6	23	18
O=C(CSc1nc2ccccc2c(=O)n1-c1ccc(Cl)cc1)NNC(=S)Nc1ccccc1	0	x	x	x	x	x
O=C(Oc1ccccc1)c1cc(O)c(O)c(O)c1	x	x	75*	x	x	x
CC(C)Oc1ccc(/C=N/NC(=O)C(CSCc2ccccc2)NC(=O)c2ccc([N+](=O)[O-])cc2)cc1 (stereo not drawn)	x	22	2	54*	16	-3
Cc1ccc(S(=O)(=O)NC(=O)Nc2ccc(N(C)C)cc2)cc1	-3	-18	-17	60*	-97	-133
COc1cc(/C=N\NC(=O)c2cccnc2)ccc1OC(=O)c1ccccc1Cl	-8	-4	55*	-2	4	-30
CC(=O)c1cccc(-c2cnc3c(NC=O)cc(-c4ccc(F)cc4)cn23)c1	-9	x	61*	3	x	x
CC(Oc1cccc(Cl)c1)C(=O)Nc1ccncc1 (stereo not drawn)	17	-1	-11	x	8	14
NC(=O)Nc1cccc2ccccc12	10	0	6	x	-1	-23
CC(=NNC(=S)Nc1ccc(C)cc1)c1ccccn1	23	25	30	-21	x	x
O=C(Nc1cccc(N=Cc2cc(Cl)cc(Br)c2O)c1)c1ccco1	7	-15	50*	x	-1	16
CCOC(=O)c1ccc(-c2ccc3ncnc(NCc4csc(C)n4)c3c2)o1	-33	x	68*	-3	x	x
COC(=O)/C(=C(O)\C=C\c1ccccc1[N+](=O)[O-])c1nc2ccccc2[nH]1	-8	32	68*	x	-11	17
CC(=NNC(=S)N1CCN(c2ccccn2)CC1)c1nccs1	x	89*	49	-36	x	x
O=C(COC(=O)Cc1n[nH]c(=O)c2ccccc12)Nc1ccc(Cl)cc1F	3	2	56*	4	-7	25
COc1ccc(-c2csc(C(C#N)=C(O)CSc3nccn3C)n2)cc1OC	-8	3	57*	-6	x	x
CCOC(=O)c1c(-c2ccc(C)o2)csc1NC(=O)COC(=O)c1ccc(NC(N)=O)cc1	22	6	61*	5	-10	1
CCn1c(Cc2cccs2)nnc1SCC(=O)Nc1ccc2c(c1)OCCO2	-1	x	x	x	x	x
C[C@@H](NC(=O)c1nc[nH]c1C(=O)OCc1ccccc1)c1ccccc1	-13	0	16	x	11	16
SMILES	NR2F2 inh	Gli-Sufu block	H9c2 protect	TAG inh	Jurkat NFkB inh	697 NFkB inh
O=C(N/N=C/c1nn(-c2ccccc2)cc1-c1ccccc1)c1ccncc1	-3	-11	62*	x	-2	-10
CC(C)CCNC(=O)C1CCN(S(=O)(=O)c2ccc3c(c2)CC(C)N3C(=O)C2CC2)CC1 (stereo not drawn)	14	8	-3	x	14	24
COC(=O)c1ccc(S(=O)(=O)N2CCC(NC(=O)CCc3ccccc3)CC2)cc1	-4	x	x	x	x	x
CCN(C[C@H]1[C@@H](c2ccc(C3=CCCC3)cc2)[C@H](CO)N1c1nc(C)c(C)s1)S(=O)(=O)c1ccccc1[N+](=O)[O-]	2	x	x	x	x	x
CCOC(=O)C1=C(C)N=c2s/c(=C\c3ccncc3)c(=O)n2C1c1ccc2c(c1)OCO2 (stereo not drawn)	13	8	55*	0	15	11
Cc1c(Br)ccc(NC(=O)Cn2nc(-c3cccs3)ccc2=O)c1C	3	-2	-1	x	-3	5
O=[N+]([O-])c1ccc(N2CCCCC2)cn1	7	-6	-2	1	-4	-13
CC(=O)Nc1cccc(-c2cc(NC=O)c3ncc(-c4ccc(C(C)=O)cc4)n3c2)c1	-90	x	93*	12	x	x
CCc1sc(C(=O)Nc2nc(-c3ccccn3)cs2)cc1C	x	-10	51*	-14	-9	6
Cc1[nH]c2ccccc2c1CC(=O)Nc1ccc(Nc2cccnc2)c(-c2ccc(Cl)c(Cl)c2)c1	-19	x	x	x	x	x
COc1ccc2c(c1)CN1C(=O)N(Cc3ccc(F)cc3)S(=O)(=O)CC21 (stereo not drawn)	24	x	x	x	x	x
Cc1cc([N+](=O)[O-])nn1CC(=O)N/N=C/c1ccccc1O	15	0	58*	24	4	-8
Cc1ccc2c(c1)N(CCCC(=O)N(C)Cc1ccc(F)cc1)C(=O)CO2	7	x	x	x	x	x
CC1CCc2nc(NC(=O)Cc3cccs3)sc2C1 (stereo not drawn)	-19	-78	-21	11	-105	-101
CC1CN(S(=O)(=O)c2ccc(C(=O)Nc3nnc(-c4ccc5c(c4)CCCC5)o3)cc2)CC(C)O1 (stereo not drawn)	3	3	62*	0	6	-43
CN(C(=O)c1cccc(NC(=O)Cc2ccc(NC(=O)C3CCN(C(=O)CCc4ccccc4)CC3)cc2)c1)C1CCCC1	0	x	x	x	x	x
COc1ccc(-c2cn3c(C)c(C(=O)N4CCCc5ccccc54)sc3n2)cc1	3	9	9	7	-11	-35
CCc1cc2c(nc1CC)CCCN2S(=O)(=O)c1ccccc1	14	x	x	x	x	x
COP1(=O)CCOCC[C@H](CC(C)C)NC(=O)[C@H](CC(C)C)N1 (stereo partly drawn)	-14	x	x	x	x	x
COc1cc(C(=O)N/N=C/c2sc(N3CCOCC3)nc2-c2ccccc2)cc(OC)c1OC	1	0	66*	5	12	33
COc1cccc(-c2cnc3c(NC=O)cc(-c4cc(OC)c(OC)c(OC)c4)cn23)c1	-54	x	71*	21	x	x
NS(=O)(=O)c1cccc(NC(=O)COC(=O)Cc2n[nH]c(=O)c3ccccc23)c1	5	2	52*	-31	6	11
CN1C(=O)N(C)N(Cc2ccccc2)C(=O)N1Cc1ccccc1	15	x	x	x	x	x
O=c1[nH]c(N2CCOCC2)cc2ccccc12	9	0	56*	10	10	-4
